# Assay results published in the supplement of paper PMC8007513.
# Structures can show the parent of a compound that is named as a salt. ± gives the standard error. Hit rate of the full screen: of about 1,300 compounds, about 130 (10%) showed an effect of 50% or more. Only a selection was taken, and strong results are over-represented in it overall.
# Test system: Trichoderma virens ATCC 9645
# Assay: growth yield (OD600) with compound + IPBC relative to untreated control; higher = less growth inhibition
# Details: compound concentration: 100 uM, IPBC concentration: 200 ng/ml
# In short: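 Trichoderma virens ATCC 9645 spores at 15,000 spores ml^−1 in potato dextrose broth were exposed in 96-well plates to library compounds at 100 μM final, with or without a biocide at 200 ng ml^−1. After growth at 30 °C, OD600 was read at 40 h and 72 h. Values are growth relative to the control without either agent, averaged over duplicate screens.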
Structure (SMILES),growth yield (40 h),growth yield (72 h)
C[C@]12CCC(=O)C(O)=C1CC[C@@H]1[C@@H]2CC[C@]2(C)C(=O)CC[C@@H]12 [Formestane] + CCCCNC(=O)OCC#CI [3-iodo-2-propynyl butylcarbamate (IPBC)],71.5 ± 3.8%,91.2 ± 1.1%
CCN[C@H]1CN(CCCOC)S(=O)(=O)c2sc(S(N)(=O)=O)cc21 [Brinzolamide] + CCCCNC(=O)OCC#CI [3-iodo-2-propynyl butylcarbamate (IPBC)],76.1 ± 0.79%,86.31 ± 0.32%
C[C@@H]1C[C@H]2[C@@H]3C[C@H](F)C4=CC(=O)C=C[C@]4(C)[C@@]3(F)[C@@H](O)C[C@]2(C)[C@@]1(O)C(=O)COC(=O)C(C)(C)C [Flumethasone pivalate] + CCCCNC(=O)OCC#CI [3-iodo-2-propynyl butylcarbamate (IPBC)],90.9 ± 2.5%,90.3 ± 2%
COc1ccc2c(c1)N(C[C@H](C)CN(C)C)c1ccccc1S2 [Methotrimeprazine maleat salt] + CCCCNC(=O)OCC#CI [3-iodo-2-propynyl butylcarbamate (IPBC)],76.4 ± 1.4%,92.61 ± 0.32%
COCC1=C(C(=O)OC(C)OC(=O)OC(C)C)N2C(=O)[C@@H](NC(=O)/C(=N\OC)c3csc(N)n3)[C@H]2SC1 (stereo partly drawn) [Cefpodoxime proxetil] + CCCCNC(=O)OCC#CI [3-iodo-2-propynyl butylcarbamate (IPBC)],121 ± 3.5%,113.6 ± 0.94%
CO/N=C1\CN(c2nc3c(cc2F)c(=O)c(C(=O)O)cn3C2CC2)CC1CN (stereo not drawn) [Gemifloxacin mesylate] + CCCCNC(=O)OCC#CI [3-iodo-2-propynyl butylcarbamate (IPBC)],103 ± 17%,104 ± 11%
CN1CCCCC1CCN1c2ccccc2Sc2ccc([S+](C)[O-])cc21 (stereo not drawn) [Mesoridazine besylate] + CCCCNC(=O)OCC#CI [3-iodo-2-propynyl butylcarbamate (IPBC)],72.6 ± 2.4%,89.25 ± 0.52%
CSc1ccc2c(c1)N(CCC1CCCCN1C)c1ccccc1S2 (stereo not drawn) [Thioridazine hydrochloride] + CCCCNC(=O)OCC#CI [3-iodo-2-propynyl butylcarbamate (IPBC)],3.81 ± 0.64%,2.94 ± 0.21%
Cc1cccc(C)c1NC(=O)CN1CCN(CCCC(c2ccc(F)cc2)c2ccc(F)cc2)CC1 [Lidoflazine] + CCCCNC(=O)OCC#CI [3-iodo-2-propynyl butylcarbamate (IPBC)],10.3 ± 1.1%,78.6 ± 7.7%
CN(C)CCCN1c2ccccc2CCc2ccc(Cl)cc21 [Clomipramine hydrochloride] + CCCCNC(=O)OCC#CI [3-iodo-2-propynyl butylcarbamate (IPBC)],59.6 ± 1.4%,93.2 ± 2%
O=C1CCC(N2C(=O)c3ccccc3C2=O)C(=O)N1 (stereo not drawn) [Thalidomide] + CCCCNC(=O)OCC#CI [3-iodo-2-propynyl butylcarbamate (IPBC)],95.3 ± 3.2%,101 ± 4.4%
CN1CCN(CCCN2c3ccccc3Sc3ccc(S(=O)(=O)N(C)C)cc32)CC1 [Thioproperazine dimesylate] + CCCCNC(=O)OCC#CI [3-iodo-2-propynyl butylcarbamate (IPBC)],37.8 ± 0.95%,97.1 ± 5%
CC(C)c1nc(CN(C)C(=O)N[C@H](C(=O)N[C@@H](Cc2ccccc2)C[C@H](O)[C@H](Cc2ccccc2)NC(=O)OCc2cncs2)C(C)C)cs1 [Ritonavir] + CCCCNC(=O)OCC#CI [3-iodo-2-propynyl butylcarbamate (IPBC)],119 ± 1.6%,119 ± 1.5%
OCCN1CCN(CCCN2c3ccccc3Sc3ccc(Cl)cc32)CC1 [Perphenazine] + CCCCNC(=O)OCC#CI [3-iodo-2-propynyl butylcarbamate (IPBC)],4.29 ± 0.48%,2.94 ± 0.42%
O=C1[C@H]2CCCC[C@H]2C(=O)N1CCCCN1CCN(c2nsc3ccccc23)CC1 [Perospirone] + CCCCNC(=O)OCC#CI [3-iodo-2-propynyl butylcarbamate (IPBC)],79.4 ± 0.95%,88.41 ± 0.32%
Nc1cc(N2CCCCC2)nc(N)[n+]1[O-] [Minoxidil] + CCCCNC(=O)OCC#CI [3-iodo-2-propynyl butylcarbamate (IPBC)],90.1 ± 2.1%,93.5 ± 1.7%
COc1ccccc1OCC(O)CN1CCN(CC(=O)Nc2c(C)cccc2C)CC1 (stereo not drawn) [Ranolazine] + CCCCNC(=O)OCC#CI [3-iodo-2-propynyl butylcarbamate (IPBC)],89.7 ± 2.4%,94.2 ± 2.7%
CN(CCCN1c2ccccc2CCc2ccccc21)CC(=O)c1ccc(Cl)cc1 [Lofepramine] + CCCCNC(=O)OCC#CI [3-iodo-2-propynyl butylcarbamate (IPBC)],78.31 ± 0.48%,91.7 ± 1.3%
O=C1NCN(c2ccccc2)C12CCN(CCCC(c1ccc(F)cc1)c1ccc(F)cc1)CC2 [Fluspirilen] + CCCCNC(=O)OCC#CI [3-iodo-2-propynyl butylcarbamate (IPBC)],99.4 ± 6.3%,118 ± 4.2%
CN1CCN(CCCN2c3ccccc3Sc3ccc(Cl)cc32)CC1 [Prochlorperazine dimaleate] + CCCCNC(=O)OCC#CI [3-iodo-2-propynyl butylcarbamate (IPBC)],3.18%,2.73 ± 0.21%

Structure (SMILES),growth yield (40 h),growth yield (72 h)
CC(C)(C)NCC(O)COc1cccc2c1CC(O)C(O)C2 (stereo not drawn) [Nadolol] + CCCCNC(=O)OCC#CI [3-iodo-2-propynyl butylcarbamate (IPBC)],102 ± 19%,100 ± 10%
CN1CCC[C@@H]1CCO[C@](C)(c1ccccc1)c1ccc(Cl)cc1 [Clemastine fumarate] + CCCCNC(=O)OCC#CI [3-iodo-2-propynyl butylcarbamate (IPBC)],53.2 ± 1.8%,92.4 ± 0.94%
COc1ccc2[nH]cc(CCNC(C)=O)c2c1 [Melatonin] + CCCCNC(=O)OCC#CI [3-iodo-2-propynyl butylcarbamate (IPBC)],82.9 ± 4.1%,92.3 ± 4%
c1ccc2[nH]c(-c3cscn3)nc2c1 [Tiabendazole] + CCCCNC(=O)OCC#CI [3-iodo-2-propynyl butylcarbamate (IPBC)],4.7652 ± 1.4e-15%,3.3561 ± 1.3e-15%
CCCCC[C@H](O)/C=C/[C@H]1[C@H](O)CC(=O)[C@@H]1CCCCCCC(=O)O [Alprostadil] + CCCCNC(=O)OCC#CI [3-iodo-2-propynyl butylcarbamate (IPBC)],108 ± 3.3%,107 ± 2.8%
CC(CN(C)C)CN1c2ccccc2Sc2ccccc21 (stereo not drawn) [Trimeprazine tartrate] + CCCCNC(=O)OCC#CI [3-iodo-2-propynyl butylcarbamate (IPBC)],71.5 ± 3.8%,92 ± 3.9%
Cc1ncc([N+](=O)[O-])n1CC(C)O (stereo not drawn) [Secnidazole] + CCCCNC(=O)OCC#CI [3-iodo-2-propynyl butylcarbamate (IPBC)],95.9 ± 13%,94.5 ± 9.8%
N=C(N)NC(=O)Cc1c(Cl)cccc1Cl [Guanfacine hydrochloride] + CCCCNC(=O)OCC#CI [3-iodo-2-propynyl butylcarbamate (IPBC)],79.9 ± 4.3%,90.7 ± 3.7%
CCCCCNC(=N)N/N=C/c1c[nH]c2ccc(OC)cc12 [Tegaserod maleate] + CCCCNC(=O)OCC#CI [3-iodo-2-propynyl butylcarbamate (IPBC)],5.4%,5.24 ± 0.21%
OCCN1CCN(CCCN2c3ccccc3C=Cc3ccccc32)CC1 [Opipramol dihydrochloride] + CCCCNC(=O)OCC#CI [3-iodo-2-propynyl butylcarbamate (IPBC)],69.57 ± 0.64%,92.4 ± 3%
O=C(O)CCC(=O)c1ccc(-c2ccccc2)cc1 [Fenbufen] + CCCCNC(=O)OCC#CI [3-iodo-2-propynyl butylcarbamate (IPBC)],71.5 ± 2.9%,92.2 ± 1.8%
CCCCc1cc2ccccc2c(OCCN(C)C)n1 [Dimethisoquin hydrochloride] + CCCCNC(=O)OCC#CI [3-iodo-2-propynyl butylcarbamate (IPBC)],52.1 ± 0.64%,82.64 ± 0.42%
CN(C)CCCN1c2ccccc2Sc2ccc(Cl)cc21 [Chlorpromazine hydrochloride] + CCCCNC(=O)OCC#CI [3-iodo-2-propynyl butylcarbamate (IPBC)],52.4 ± 4.1%,87.2 ± 2.2%
CNCC(O)c1ccc(OC(=O)C(C)(C)C)c(OC(=O)C(C)(C)C)c1 (stereo not drawn) [Dipivefrin hydrochloride] + CCCCNC(=O)OCC#CI [3-iodo-2-propynyl butylcarbamate (IPBC)],79.4 ± 1.3%,88.83 ± 0.1%
CCC[C@@H]1C[C@@H](C(=O)N[C@@H]([C@H]2O[C@H](SC)[C@H](O)[C@@H](O)[C@H]2O)[C@@H](C)O)N(C)C1 [Lincomycin hydrochloride] + CCCCNC(=O)OCC#CI [3-iodo-2-propynyl butylcarbamate (IPBC)],85.8 ± 3.5%,94.6 ± 2.3%
CC(C)(C)NC[C@H](O)COc1ccccc1C1CCCC1 [Penbutolol sulfate] + CCCCNC(=O)OCC#CI [3-iodo-2-propynyl butylcarbamate (IPBC)],74.8 ± 6.2%,91.56 ± 0.73%
N[C@@H]1CONC1=O [D-cycloserine] + CCCCNC(=O)OCC#CI [3-iodo-2-propynyl butylcarbamate (IPBC)],86.2 ± 1.1%,90.3 ± 1.8%
CC(N/C(=N\C#N)Nc1ccncc1)C(C)(C)C (stereo not drawn) [Pinacidil] + CCCCNC(=O)OCC#CI [3-iodo-2-propynyl butylcarbamate (IPBC)],97.7 ± 5.9%,102 ± 2.9%
O=c1n(CCCN2CCN(c3cccc(Cl)c3)CC2)nc2ccccn12 [Trazodone hydrochloride] + CCCCNC(=O)OCC#CI [3-iodo-2-propynyl butylcarbamate (IPBC)],51 ± 1.1%,86.1 ± 0.94%
